KDM5B inh: inhibitors of human KDM5B histone demethylase; Q9UGL1; KDM5B demethylase, FDH-coupled NADH fluorescence (FDH is formaldehyde dehydrogenase); Potency, µM (titrated, usually from 57.7 µM), hits mostly inhibitors; 2.6% of 220,000 active; AID 1347165; active = well fitted inhibition curve with a large enough effect; note: 0% is about no effect; nearly all actives have a fitted effect of over 70% in size
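Compound dilutions met 200 nM (final) KDM5BΔAP for 10 min at room temperature before substrate addition. The substrate mix held 12.5 µM H3K4me3 with cofactors 25 µM α-ketoglutarate and 50 µM Fe²⁺. NADH signal gain over 30 min defined activity.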
An asterisk follows results filed as active; i = inactive. Shown is part of a subset that was picked to be rich in hits. Potency is the fitted concentration of half-maximal effect.

SMILES	KDM5B inh
O=Cc1ccc(Oc2ccc([N+](=O)[O-])cc2C(F)(F)F)cc1	i
O=S(=O)(Cc1ccc(Cl)cc1)c1nc2ccccc2nc1NC1CCCC1	i
Cc1ccc(Cn2ccnc2SCC(=O)NCc2ccc3c(c2)OCO3)cc1	i
O=C(NCc1cccc(Cl)c1)N1CC=C(c2ccc(F)cc2)CC1	i
O=C(CSc1nnc2ccc(-c3ccncc3)nn12)NC1CCCCC1	i
COCCCNC(=O)C1CCCN(Cc2ccncc2)CCC(=O)NCC1 (centres undefined)	25µM*
Cc1noc2ncnc(N3CCCC(C(=O)NC(C)C)C3)c12 (centres undefined)	i
CCCn1nc(C(=O)Nc2cccc(S(=O)(=O)N(C)C)c2)c2ccccc2c1=O	i
NCc1ccc(-c2cccnc2)cc1	i
CCc1ccc(N2CC(c3noc(C4(c5ccccc5)CC4)n3)CC2=O)cc1 (centres undefined)	i
CC(Cn1cncn1)Nc1ccc(-c2nc(Cc3ccc(F)cc3)no2)cn1 (centres undefined)	25µM*
CCC(C)C(=O)N1CCCCC1CC (centres undefined)	i
CCNc1c(NC(=O)Nc2ccc(F)cc2F)c(=O)oc2ccccc12	i
COc1cccc(C(=O)NC2CCCN(c3nc4ncccc4o3)C2)c1 (centres undefined)	i
CCCCCn1nc(C(=O)N2CCN(c3ccccn3)CC2)c2ccccc2c1=O	i
COc1cccc(F)c1-c1nc(C)c(C(=O)Nc2cccnc2)s1	i
Nc1cc(Cl)ccc1OCc1ccccc1	i
C/C(=N/NC(=S)NC(C)C)c1ccncc1	i
CN(C)C(=O)CCC[C@@H]1[C@H]2CCCN3CCC[C@@H](CN1C)[C@@H]23	i
COc1ccccc1NC(=O)Cn1ccc2ccc(Cl)cc21	i
O=C(c1nc2c(o1)CCN(Cc1cccc(F)c1)CC2)N1CCOCC1	i
O=C1CC(c2noc(-c3ccc4c(c3)OCO4)n2)CN1c1ccc(F)cc1 (centres undefined)	28µM*
CC(C)(C)OC(=O)N1CCN(C(C(=O)O)c2c[nH]c3ccccc23)CC1 (centres undefined)	i
Cc1nc2cc(NC(=O)c3cc(Cl)cc(Cl)c3)ccc2o1	i
Fc1cccc(Cc2noc(-c3nc(-c4ccc5c(c4)OCO5)no3)n2)c1	25µM*
SMILES	KDM5B inh
CCC(C)NC(=O)CSc1ncnc2c1cnn2-c1ccccc1 (centres undefined)	i
Cc1nn(-c2nc3c(c(=O)[nH]c(=O)n3C)n2Cc2ccccc2Cl)c(C)c1C	i
CC(C)NC(=O)c1cc(Br)cn2ccnc12	40µM*
CC(C)NC(=O)N1CCC(c2noc(-c3ccccc3)n2)C1 (centres undefined)	i
O=C(NCCCN1CCCC1=O)c1nc(-c2ccc3[nH]ccc3c2)no1	i
COCCNC(=O)Cc1csc2nc(C)c(-c3cc(C)n(-c4ccccc4F)n3)c(=O)n12	28µM*
O=C1c2ccccc2NC(c2cccc(Cl)c2)N1c1ccc(N2CCOCC2)cc1 (centres undefined)	i
COc1ccc(-c2[nH]nc3ncc(-c4cccc(N(C)C)c4)nc23)c(C)c1	i
CN(Cc1ccc(C(F)(F)F)cc1)C(=O)CCn1cnc2c1c(=O)n(C)c(=O)n2C	i
CC(C)Nc1ncnc2c1CN(C1CCCNC1)C(=O)CN2C (centres undefined)	63µM*
O=C(c1ccc(F)cc1Cl)N1CCc2c(nc3cc[nH]n3c2=O)C1	28µM*
O=[S+]1([O-])NC2(CCN(Cc3ccc(Cl)cc3)C2)COc2ncccc21 (centres undefined)	i
Cn1c(-c2ccc(Cl)cc2Cl)cc2ccccc21	i
c1ccc(N2CC3(CN(CC4CC4)CC3CNc3cccnc3)C2)cc1 (centres undefined)	i
CC(C)C(=O)N1Cc2ccccc2CC2(CCCN(Cc3ccccc3)C2)C1 (centres undefined)	i
O=[S+]1([O-])NCC2(CCN(Cc3cccnc3)CC2)Oc2ncccc21	i
COc1ncc(-c2cc(C(=O)NCc3cnn(C)c3)c3c(c2)N(C)CCO3)cn1	i
CSc1ccc(CCNC(=O)CCc2nnc3ccc(NCc4ccc(Cl)cc4)nn23)cc1	i
N#Cc1nc(/C=C/c2ccccc2)oc1NCc1ccccc1	i
Cc1ccc(C(=O)N2CCc3c(nc4cc(-c5ccccc5)[nH]n4c3=O)C2)cn1	25µM*
COCCNC(=S)N/N=C(/C)c1cc(OC)c(OC)c(OC)c1	i
CCCCn1nc(C(=O)Nc2ncc(Cc3ccc(F)cc3)s2)ccc1=O	i
COCCNc1cc2c(cn1)CN(Cc1ccccc1)CCN2	i
O=c1[nH]nc(SCc2nc(-c3ccc(Cl)cc3)no2)n2nc(-c3ccco3)cc12	i
O=C(CCc1nc2ccccc2s1)NCC1Cn2cccc2CN1Cc1ccccc1 (centres undefined)	25µM*

Compound activity: PubChem, National Center for Advancing Translational Sciences (NCATS)
